# Shown are actives, neighbours in structure and some others; about 1.1% of the full set was active somewhere.
# AmpC no deterg: blocks E. coli AmpC beta-lactamase in detergent-free assay; P00811; AmpC nitrocefin hydrolysis, absorbance 480 nm, 0.0001% Triton; Potency, µM (highest dose often 57.1 µM), for inactives: top-dose activity change, negative = inhibition, usual class: inhibitors; 0.52% of 330,000 active; AID 485341;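 also: plate controls were no compound for no effect and no enzyme for full effect; nearly all actives have a fitted effect of over 20% in size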
#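 AmpC (5.3 nM in the dispensed reagent) in 20 mM phosphate pH 7.0 with 0.01% (detergent screen) or 0.0001% Triton X-100 was preincubated with compounds for 15 min at room temperature. Nitrocefin was then added from an 800 uM solution, and hydrolysis was followed at 480 nm.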
# AmpC inh detg: inhibitors of E. coli AmpC beta-lactamase with detergent; 0.041% of 370,000 active; Potency, µM (doses to about 114 µM), inactives show at the top dose activity change, negative = inhibition, usual class: inhibitors; AID 485294; P00811; AmpC hydrolysis of nitrocefin, absorbance 480 nm, 0.01% Triton;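 also: 0% = no-compound wells and -100% = no-enzyme wells; nearly all actives have a fitted effect of over 25% in size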
#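 20 mM phosphate pH 7.0 + 0.01% (detergent screen) or 0.0001% Triton X-100; 5.3 nM AmpC reagent; cpd preinc 15 min RT; nitrocefin (800 uM stock) to start; A480 q20 s × 4 min; Activity was normalised to no-enzyme and no-compound control wells.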
# AMA1-RON2 inh: inhibitors of Plasmodium falciparum AMA1-RON2 interaction. AlphaScreen AMA1-biotinylated RON2 peptide binding. Potency, µM (top dose mostly 58.2 µM), without a hit: top-dose activity change, negative = inhibition, most hits filed as inhibitors. 0.2% of 360,000 active;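 also: 0% = vehicle wells and -100% = peptide control; nearly all actives have a fitted effect of over 45% in size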
#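 AMA1 (3D7) with his tag at 25 nM final met compounds first, then biotinylated RON2 peptide at 25 nM; detection used donor plus acceptor beads, 10 µg/mL apiece, read by AlphaScreen after 30 min at room temperature.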
# Giardia FBPA inh: inhibitors of Giardia lamblia fructose-1,6-bisphosphate aldolase. Potency, µM (series often up to 59.6 µM), for inactives: at the top dose activity, negative = inhibition, usual class: inhibitors. 0.71% of 290,000 active. purified Giardia FBPA. A8B2U2; also: nearly all actives have a fitted effect of over 55% in size
# Target sequence (A8B2U2 whole entry, looked up): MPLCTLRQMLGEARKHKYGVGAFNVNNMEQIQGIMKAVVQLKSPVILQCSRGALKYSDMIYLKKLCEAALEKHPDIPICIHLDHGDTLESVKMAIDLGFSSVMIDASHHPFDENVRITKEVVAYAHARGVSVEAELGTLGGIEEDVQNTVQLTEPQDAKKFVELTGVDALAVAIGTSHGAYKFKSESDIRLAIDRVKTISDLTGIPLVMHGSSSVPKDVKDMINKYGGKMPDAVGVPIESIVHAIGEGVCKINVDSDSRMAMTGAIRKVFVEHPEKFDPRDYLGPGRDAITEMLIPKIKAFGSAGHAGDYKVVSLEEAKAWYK
#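 Giardia FBPA (40 nM reagent) was preincubated 10 min at RT with compound (up to 57.5 uM final), then substrate plus GAPDH/TPI/NAD/arsenate coupling system with diaphorase/resazurin was added; resorufin fluorescence (525/598 nm) was read after 20 min.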
# Active calls of the source: *; ? = inconclusive; · = no result shown. Calls follow the shape of the dose curve; as a rule, active = well fitted curve in the direction sought with a large enough effect; inconclusive = small, poorly fitted or top-dose-only effect, or another doubt; inactive = no such curve, though single readings can be large; an effect the other way counts as inactive or inconclusive. Unless noted, % is scaled to controls: 0 for no effect and ±100 for the full control effect; potency is read from the fitted curve at half-maximal effect.
SMILES,AmpC no deterg,AmpC inh detg,AMA1-RON2 inh,Giardia FBPA inh
Cc1ccc(CN(Cc2ccco2)C(=O)c2oc3c(C)c(C)ccc3c2C)cc1,·,16%,·,·
CC(C)C[C@@H](CC(=O)N[C@@H](CCC(=O)O)CC(=O)O)NC(=O)[C@@H]1CCCC[C@H]1NC(=O)C[C@H](CCCN)NC(=O)C[C@H](CO)NC(=O)[C@@H]1CNCC[C@H]1N,·,·,·,0%
CC(=O)c1c(C)nc(-c2ccc(Cl)cc2)nc1N=CN(C)C,1%,-4%,-2%,?
CC1(C(=O)NS(=O)(=O)c2ccc(Cl)s2)CCN1C(=O)C1(c2ccccc2)CCCC1 (centres undefined),·,·,-3%,·
Cn1c2ccccc2c2cc([N+](=O)[O-])ccc21,-21%,1%,-15%,-3%
Cc1ccc(CNC(=O)C(NS(=O)(=O)c2cccs2)C(C)C)cc1 (centres undefined),-23%,25%,-4%,-3%
S=C(NCc1ccco1)Nc1cc(-c2ccccc2)[nH]n1,16µM*,-2%,22%,1%
C[C@@H]1CN([C@H](C)CO)C(=O)c2c(c3ccccc3n2C)-c2ccccc2CO[C@H]1CN(C)S(=O)(=O)c1cn(C)cn1,·,·,0%,·
CCn1c(=O)cc(OCC(=O)Nc2nc(C)cs2)c2ccccc21,50µM*,-18%,-5%,4%
CN(C)c1ccc(CNc2nc3cc(-c4ccc(F)cc4)sc3c(=O)n2C)cc1,·,·,-27%,·
O=C(Nc1ccc(F)cc1)C(CCc1ccccc1)N1CCN(c2cccc(C(F)(F)F)n2)CC1 (centres undefined),·,·,-7%,·
CC1=NN(c2ccccc2)C(=O)/C1=C\C=C\c1ccccc1,-15%,-1%,6.3µM*,-13%
O=C(N1CCOCC1)n1nnc2ccccc21,13µM*,45µM*,-10%,5%
O=C(Nc1ccc(F)cc1)c1nc[nH]c1C(=O)O,-9%,-9%,14µM*,2%
O=C1NC(=S)S/C1=C1\Sc2ccccc2N1CCCS(=O)(=O)O,-19%,?,6%,?
CNc1ccccc1,-12%,-1%,8%,·
COc1ccc(C(C)=O)cc1Cn1c(C)c(C(=O)NCc2ccc(C(C)C)cc2)sc1=O,·,·,-13%,·
CC(=O)NCCc1nc2cc(NC(=O)c3ccc([N+](=O)[O-])cc3)ccc2n1C,-11%,4%,-1%,3%
Cc1cc(SCC(=O)NC2(C#N)CCCCC2)nc2c(C)cccc12,32µM*,-15%,5%,·
O=C(NNC(=O)c1cnccn1)c1cccc([N+](=O)[O-])c1,-6%,-2%,109%,7%
CN(CC(=O)NCCC1=CCCCC1)S(=O)(=O)c1ccc2c(c1)CCC(=O)N2,3.2µM*,?,7%,12%
NS(=O)(=O)c1ccc(NC(=O)c2ccc(S(=O)(=O)N3CCc4ccccc43)cc2)cc1,18µM*,-6%,-12%,-8%
CCN1/C(=C/C(C)=C/c2sc3ccccc3[n+]2CC)Sc2ccccc21,14%,1%,28µM*,-8%
O=c1cc(Cc2ccccc2)[nH]c(=S)[nH]1,-4%,-6%,20%,?
Cc1ccc(NC(=S)NCC2CCN(C(C)c3ccccc3)C2)cc1 (centres undefined),-11%,1%,-1%,?
SMILES,AmpC no deterg,AmpC inh detg,AMA1-RON2 inh,Giardia FBPA inh
CCc1c(C)nc2[nH]nc(-c3ccccc3C)n2c1=O,0.28µM*,-1%,-10%,-14%
CCOc1ccc(NCc2nnc(SCc3ccccc3Cl)n2-c2ccccc2)cc1,46%,4%,27µM*,0%
CCN(CC)S(=O)(=O)c1cc(NC(=O)COC(=O)c2ccc(NC(=O)CC#N)cc2)ccc1C,7.9µM*,4%,12%,0%
CC(C)(C)C(=O)OCc1ccc(C2=CC(=O)CC(C)(C)C2=O)cc1,·,·,-21%,·
O=C(N/N=C/c1ccccn1)c1sc2ccccc2c1Cl,-11%,3%,56%,5µM*
O=C(CSc1ccc(-c2cccnc2)nn1)c1ccc([N+](=O)[O-])cc1,-30%,3%,58%,-8%
COc1ccc(CN2CCN(CCCc3ccccc3)C(CCO)C2)c(OC)c1 (centres undefined),-2%,-9%,20%,2%
CCc1nc(SCC(=O)NCc2ccc(F)cc2)c2c(=O)n(C)c(=O)n(C)c2n1,2.5µM*,?,-4%,1%
COc1ccc(C2C(=O)N(C3CCCCCC3)CC(=O)N2Cc2ccccc2)cc1 (centres undefined),·,9%,·,·

# Source: PubChem BioAssay
